Screen size: about 53,000 sequences; about 3,700 (7%) were called active. Many of the other results were omitted from the sample, so actives are more common in it than they were. Values without a mark were called inactive.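 Rule for the calls: active = gene knockdowns whose robust z-score for IL-1 alpha signal is at least 2 or at most -2, so actives lie on both sides; inactive = the rest.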
assay: Components of the Cytosolic LPS Sensing Pathway: Gene Identification via Genome-wide siRNA Screen; settings: RAW264.7 macrophages, IL-1a HTRF, actives lie on both sides, screened at 100 nM (by protocol), cells primed 5 h with Pam3CSK4 first;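 note: robust z of the log signal after scaling to non-targeting control siRNA wells of the plate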
Procedure, shortened: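 Cells (RAW264.7, 1×10^4 per well) were transfected with siRNA at 100 nM and cultured 48h at 37 degrees C. Pam3CSK4 was added for 5 hours; LipidA transfection followed for 24 hour. IL-1a was then measured by HTRF.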

Q: Which z-score does the source give for CCCUGGGCAGUUUGCAUGUTT against Dgcr2 here?
A: 0.815

Q: Which z-score does the source give for GGAAUUUUAUGCCAAGAAUTT against Hip1r here?
A: -3.89 (active)

Q: Which z-score does the source give for CCUACUACAUCCGCUACUGTT against Apba2 here?
A: -0.366

Q: With GCUGAUCAGAGACCAUUACTT against Cmss1 as the sequence, how does the z-score read?
A: -2.26 (active)

Q: For GCAGAGGGCAACUCGUAAGTT against Gm6034, which z-score is on record?
A: -0.843

Q: Which z-score does the source give for GCAUAAUUCUAAAGACGGGTT against Zfp143 here?
A: -0.1

Q: For GGAGGAUUGUCCACAUGGATT against Ccl27a, which z-score is on record?
A: 4.32 (active)

Q: With CGGGAAACUUAGGUAUGAUTT against Olfr1009 as the sequence, how does the z-score read?
A: -3.05 (active)

Q: For GGGCUAAUAUACAGAAAUATT against Rrm2b, which z-score is on record?
A: -0.126

Q: With GCCUCUGUCAAGUCUUGGATT against Ftl1 as the sequence, how does the z-score read?
A: -2.17 (active)

Q: Which z-score does the source give for “GGACACCUGAUUUUCUUCUTT against Slc41a3” here?
A: -0.364

Q: With GCAACACGUACGAGCUCAATT against Pou2af1 as the sequence, how does the z-score read?
A: -0.926

Q: For GGCCGAAUUGUGUCUUGGUTT against Dnmt3a, which z-score is on record?
A: -1.71

Q: For GGAUGUGUGUGUCUCCUCATT against Prr9, which z-score is on record?
A: -0.256

Q: With GGGACACCAAGUUUUCCAUTT against Paqr7 as the sequence, how does the z-score read?
A: 1.63

Q: Which z-score does the source give for CGCAAUGUAUGAUUCAAUGTT against Mogat1 here?
A: 1.76

Q: For GCUAAAUUCUUUCCUGAAGTT against Rdx, which z-score is on record?
A: -1

Q: For GGACUUCUCCAUCCUGCUUTT against Alg1, which z-score is on record?
A: -0.542

Q: Which z-score does the source give for GGUGCUUAAUUCCUGUCCCTT against Ggn here?
A: -0.855

Q: Which z-score does the source give for GGUGCAAACAGACACCAGATT against Dct here?
A: -0.982

Q: For GGAGGAAUUUCAAAUACUATT against A530032D15Rik, which z-score is on record?
A: 0.853

Q: Which z-score does the source give for CCUUGGAUGUAUUCAUAUATT against Prkar2a here?
A: 0.255

Q: With GGAGGACUGGGAAGAUCAUTT against Aqp5 as the sequence, how does the z-score read?
A: 0.152

Q: With GCAUUUAUAUGAGAUGCAGTT against Fam210a as the sequence, how does the z-score read?
A: 0.108

Q: For CCCUUUCGACAGAUUAGACTT against Zfp69, which z-score is on record?
A: -1.23

Q: For GCAGAAUAUUAACCAGUGUTT against Ptp4a2, which z-score is on record?
A: 1.15

Q: Which z-score does the source give for GCAGGAUUGCAUAUAUCGGTT against Cspg5 here?
A: -0.672

Q: For GCACGUCAGAAUCUCCAGATT against Pln, which z-score is on record?
A: -0.669

Q: Which z-score does the source give for GGACUUAUGGCAUUAGAAUTT against Nup88 here?
A: -1.17

Q: For GGACGUGUUUUACAAAUACTT against Srsf1, which z-score is on record?
A: -0.979

Q: With GCAGAGGAGUGAAUAGAUATT against Dtx3l as the sequence, how does the z-score read?
A: 0.45

Q: With CCAACCAAAGAUGAAUUGUTT against Usp19 as the sequence, how does the z-score read?
A: -0.445

Q: For “GGUCAUCCUUCUAUUCUCUTT against Olfr648”, which z-score is on record?
A: -2.01 (active)

Q: With GCGGCUUUGGCAAUUCUCUTT against Olfr1361 as the sequence, how does the z-score read?
A: -1.13

Q: With GCAGUGAGACUUUUAAUAGTT against Snx17 as the sequence, how does the z-score read?
A: 0.284

Q: For GCAUACCAAUCACAGUCGATT against Dync2li1, which z-score is on record?
A: -2.55 (active)

Q: With GCGGUCACGUGUGAUGGAUTT against Zfp653 as the sequence, how does the z-score read?
A: 3.98 (active)

Q: For UCGGCCAUGUAGUAUGGGATT against Xlr3a, which z-score is on record?
A: 0.42

Q: For GGAAAAACAGCUUAACACUTT against Pate4, which z-score is on record?
A: 0.66

Q: Which z-score does the source give for CGUACAUCAGAAUGUUAAUTT against Fkbp4 here?
A: 1.46

Q: With CCAUGGUCAUCCCGAUGUUTT against Olfr1454 as the sequence, how does the z-score read?
A: 0.171

Q: With GGAAACUUCCCUUCCUAACTT against Snrpc as the sequence, how does the z-score read?
A: -0.397

Q: Which z-score does the source give for GGUCUAGAGCAAUUCCAUATT against Olfr656 here?
A: 1.51

Q: Which z-score does the source give for CCUGCGCUUCUGACUAUCUTT against Dcbld1 here?
A: 0.18

Q: For CCGUAGUAGAGAAAUUACATT against Exoc6, which z-score is on record?
A: 0.419

Q: For UCCGUUGGAGUAUCGAUGUTT against Trp53rka, which z-score is on record?
A: -1.25

Q: With GCUUAGAAAUCUUAUCCCATT against Hnrnpc as the sequence, how does the z-score read?
A: -1.19

Q: With GGAUAGACACUAGGAUCCUTT against Pdcd1lg2 as the sequence, how does the z-score read?
A: 0.721

Q: With CGGGUUUCAUUAUUAUUCCTT against Foxa1 as the sequence, how does the z-score read?
A: -0.352

Q: With CCAAGCGAAUGUCAAAAUATT against Fam163a as the sequence, how does the z-score read?
A: 0.66

Q: With GGCGAGUUCAGGAGUUUACTT against Fmnl1 as the sequence, how does the z-score read?
A: 2.55 (active)

Q: With UGAUAUCGGAACAGAGAUGTT against Tbx15 as the sequence, how does the z-score read?
A: -0.467

Q: Which z-score does the source give for CCCACUUGCUGAAAAUUGUTT against Ankib1 here?
A: -0.338

Q: With CGUAAACAUUUCCUUCUACTT against Dmbt1 as the sequence, how does the z-score read?
A: -0.718

Q: With GCAGUUGGUAUUGUUAACUTT against Maml1 as the sequence, how does the z-score read?
A: -0.0252

Q: Which z-score does the source give for GGAUCAAUGAUACAACUGATT against Il1r1 here?
A: -0.976

Q: With GGAAAAACUCUUCUUCACGTT against Nphs1 as the sequence, how does the z-score read?
A: -0.0272

Q: Which z-score does the source give for CCUCUAUGUGAGAUUUGAGTT against Mamdc2 here?
A: -0.917

Q: With GCUCUGACCAUCCUUAGCUTT against Olfr938 as the sequence, how does the z-score read?
A: -2.62 (active)

Q: With GGGACCAGAUGAAGAAGGATT against Coq4 as the sequence, how does the z-score read?
A: 0.267

Q: With GGACAUCUGUGUUAAAUUUTT against Npy1r as the sequence, how does the z-score read?
A: -0.47

Q: With GCCUGACAAUAGUCAUUUCTT against Olfr985 as the sequence, how does the z-score read?
A: -2.03 (active)

Q: With GCAUCUCAAGACGAUGGAUTT against Akap8l as the sequence, how does the z-score read?
A: 2.3 (active)

Q: For GGAAGAGGAGAAGAAAAAGTT against Syf2, which z-score is on record?
A: -1.25

Q: Which z-score does the source give for CCGGAGUUGAAACCUAAAATT against Hmgn5 here?
A: 0.524

Q: For CCAAUUGCUAAUCCUUUGUTT against Pin1, which z-score is on record?
A: 1.52

Q: Which z-score does the source give for GGGACUUUGAUUUUGAGAGTT against Ppp1r3f here?
A: -1.58

Q: With GGCUUUAAUGCCUGUAUUATT against Ilvbl as the sequence, how does the z-score read?
A: -0.185

Q: Which z-score does the source give for CCCACUUACUUUUGAUGUUTT against Uba1 here?
A: -0.232

Q: Which z-score does the source give for GGGAACUGUUCCAUCUUGCTT against Olfr606 here?
A: 0.979

Q: Which z-score does the source give for GGAUCUGGCGGUUACUAAGTT against Gm867 here?
A: 0.776

Q: For CCAUUGAUAUUAAAUCGCUTT against Pik3cg, which z-score is on record?
A: -0.244

Q: Which z-score does the source give for GGAAAACCAACAAAGCAAATT against Pde10a here?
A: -0.692

Q: With GCUGACCUAUUCUGAUCCATT against Chchd4 as the sequence, how does the z-score read?
A: -0.223

Q: With “GUGUCCAGUCCUAAAACGATT against Trib3” as the sequence, how does the z-score read?
A: 1.66

Q: For GGCCUACAUACUCCUGAAGTT against Ttc21a, which z-score is on record?
A: -1.28

Q: Which z-score does the source give for GGGACAUAUCUGAAGCAAGTT against Rps26 here?
A: 0.896

Q: Which z-score does the source give for CGAGAUUAUCAGUCAAUUGTT against Tex24 here?
A: 2.02 (active)

Q: Which z-score does the source give for CCAAGAGAUGCUAGCUAAUTT against Platr28 here?
A: -0.495

Q: Which z-score does the source give for CGUGGUCAUCUGGUAUGAGTT against Zfp653 here?
A: 2.53 (active)

Q: For GGCCUAUAAGUUGGACUCCTT against Sstr5, which z-score is on record?
A: -0.897

Q: With CGAAGCACAUAUCUUUGAUTT against Zfp41 as the sequence, how does the z-score read?
A: 0.444

Q: Which z-score does the source give for GCUCAACAGCAGUGACGAUTT against Nras here?
A: -0.701

Q: For GGCAACUUAAGUUUUACAGTT against Tmem170, which z-score is on record?
A: -0.898

Q: With GGAAGAGAGGGUGAAUAUGTT against Tmem41b as the sequence, how does the z-score read?
A: -2.56 (active)

Q: For GCAUACGUGUUCAAUGGUGTT against Ppef2, which z-score is on record?
A: -0.541

Q: Which z-score does the source give for GGAGCUAUACUGCUUUUCCTT against Mtmr7 here?
A: 1.61

Q: For CCCAUGGAAAUCCUCAGUATT against Ctsa, which z-score is on record?
A: -2.1 (active)

Q: For “GGAUCUAGAACAGAAAAUGTT against Stat3”, which z-score is on record?
A: -1.55

Q: For CGUGAUUUCAGUGAGGGUGTT against Tarsl2, which z-score is on record?
A: 0.996

Q: Which z-score does the source give for CGUGGACAUCGAUAUCACCTT against Slc26a8 here?
A: -0.737

Q: Which z-score does the source give for GGGAAGGAAUAUGAUGGGCTT against Sik3 here?
A: -0.704

Q: With GGGCCAGAGUCAGAAAAGGTT against Ebp as the sequence, how does the z-score read?
A: 1.98

Q: For CGAGUCAAUCAACUUGUCUTT against Olfr54, which z-score is on record?
A: -0.882

Q: For GGAACAAGUGGCUGAAGAUTT against Cyp11b2, which z-score is on record?
A: 0.566

Q: Which z-score does the source give for GGUUUCGAGAAAACAACAATT against Miip here?
A: 0.566

Q: Which z-score does the source give for GCCAUCCUUGUGCUAAGAGTT against Ifna4 here?
A: -0.604

Q: For GGAGAAGAAGAUUUUUGGCTT against Gpr108, which z-score is on record?
A: -0.684

Q: For GGCGAAUGUGUGAAGAGGCTT against H2-Q5, which z-score is on record?
A: -1.97

Q: For GGUGUGUUUUAUGUGUCCCTT against Ctif, which z-score is on record?
A: 2.62 (active)

Q: With AACUCCCUCCCUGUUGUAGTT against A4galt as the sequence, how does the z-score read?
A: -0.361

Q: With GGAGAAAUCAAGCAAAGAUTT against Soat1 as the sequence, how does the z-score read?
A: -0.0846

Q: With GCUAAAUUACACAUUGACCTT against Vcam1 as the sequence, how does the z-score read?
A: 0.226

Q: Which z-score does the source give for “GGUCAAAGUGAUUGUGUGUTT against Cdh16” here?
A: 0.555

Q: Which z-score does the source give for GGAUUUUGCUCAGACGACATT against Taf1a here?
A: 0.291

Q: For CCUAUGCAUCCCUGACUACTT against Tmem126b, which z-score is on record?
A: 5.07 (active)

Q: For GCCGACCACAGUACAAGACTT against Bivm, which z-score is on record?
A: 1.08
